Source: paper PMC4336329 (PLoS ONE, 2015)
In all, about 310,000 compounds went through this assay and about 14,000 (4.5%) showed an effect of 50% or more. Effects have a minus sign here. For the sample, strong results were picked, then their nearest neighbours and some compounds at random.

molecular target: human ether-à-go-go-related gene (hERG) potassium channel (human, UniProt Q12809); test: primary screen, population patch clamp on CHO cells stably expressing hERG; higher = less effect of the substance
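Further: peak tail current of the secondary pulse compared with the same well before compound.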

Chain of human ether-à-go-go-related gene (hERG) potassium channel (Q12809 whole entry, looked up): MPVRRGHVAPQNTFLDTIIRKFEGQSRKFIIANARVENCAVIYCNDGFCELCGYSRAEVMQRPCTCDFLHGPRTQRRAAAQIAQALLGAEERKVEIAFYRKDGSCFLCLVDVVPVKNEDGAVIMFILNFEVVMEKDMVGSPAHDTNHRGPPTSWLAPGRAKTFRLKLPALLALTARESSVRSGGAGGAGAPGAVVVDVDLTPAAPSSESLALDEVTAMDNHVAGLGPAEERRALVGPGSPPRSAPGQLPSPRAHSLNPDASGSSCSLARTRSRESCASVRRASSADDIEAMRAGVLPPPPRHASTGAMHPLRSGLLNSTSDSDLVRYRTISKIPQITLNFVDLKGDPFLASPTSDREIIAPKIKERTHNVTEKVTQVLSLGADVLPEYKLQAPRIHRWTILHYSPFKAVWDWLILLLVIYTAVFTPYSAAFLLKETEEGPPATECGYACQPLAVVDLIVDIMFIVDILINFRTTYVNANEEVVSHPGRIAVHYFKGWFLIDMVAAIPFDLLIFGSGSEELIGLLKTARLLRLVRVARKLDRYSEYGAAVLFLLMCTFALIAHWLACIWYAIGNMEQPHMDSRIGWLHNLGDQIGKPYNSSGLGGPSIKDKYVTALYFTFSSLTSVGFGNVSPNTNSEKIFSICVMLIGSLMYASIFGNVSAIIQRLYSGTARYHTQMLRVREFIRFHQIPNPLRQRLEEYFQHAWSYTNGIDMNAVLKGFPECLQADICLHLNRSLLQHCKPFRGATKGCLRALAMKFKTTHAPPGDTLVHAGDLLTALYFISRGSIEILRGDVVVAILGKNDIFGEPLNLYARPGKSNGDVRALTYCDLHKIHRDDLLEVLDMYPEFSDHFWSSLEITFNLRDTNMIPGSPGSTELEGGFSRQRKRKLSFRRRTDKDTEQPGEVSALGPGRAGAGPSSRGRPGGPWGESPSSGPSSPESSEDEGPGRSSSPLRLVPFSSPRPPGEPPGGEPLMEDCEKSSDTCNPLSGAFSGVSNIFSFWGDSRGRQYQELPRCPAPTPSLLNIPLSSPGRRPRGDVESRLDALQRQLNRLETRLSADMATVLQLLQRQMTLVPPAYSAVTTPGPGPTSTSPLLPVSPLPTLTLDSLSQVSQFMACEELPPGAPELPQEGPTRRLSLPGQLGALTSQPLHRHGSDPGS

Going from `CC(=O)N1CCCc2cc(S(=O)(=O)N3CCCC(C(=O)Nc4ccccc4C)C3)ccc21` (centres unmarked) to `COCCNC(=O)c1c[nH]c2ccc(S(=O)(=O)N3CCc4ccccc43)cc2c1=O`, the “hERG current change (%, negative = inhibition) at 10uM” value falls from 10.9% to 6.11%.

First: Cc1cc(C)cc(NC(=S)N2CCN(C(=O)c3ccco3)CC2)c1
Second: CCOc1ccccc1N1CCN(C(=O)c2cc3c(C)cc(C)cc3[nH]2)CC1
The “hERG current change (%, negative = inhibition) at 10uM” value of the first is higher: -0.347% for the first, -4.74% for the second.

First: Cc1onc(-c2ccccc2Cl)c1C(=O)OCC(=O)N1CCN(c2ccccc2)CC1
Second: Br.CCOC(=O)Cn1c(=N)n(Cc2ccccc2)c2ccccc21
The “hERG current change (%, negative = inhibition) at 10uM” value of the first is higher: -16.1% for the first, -34.6% for the second.

Compared with `CC1=C(C(=O)OCc2ccccc2)C(c2ccc(C#N)cc2)NC(=O)N1CCCC(=O)O` (centres unmarked), `Cl.N=c1n(CCCOc2ccc(F)cc2)c2ccccc2n1CC(N)=O` is lower in “hERG current change (%, negative = inhibition) at 10uM” value: 10.9% for the first, -41.6% for the second.

First: CCOC(=O)CSc1nc2ccccc2c(=O)n1C
Second: Br.CCCn1c(=N)n(CC(=O)OCC)c2ccccc21
The “hERG current change (%, negative = inhibition) at 10uM” value of the first is higher: 10.1% for the first, -4.66% for the second.

Compared with `CCOC(=O)c1c(NC(=O)CSc2nccn2C)sc(C(=O)NC)c1C`, `CCCCn1c(SC(C)C(N)=O)nc2cc(C(=O)OC)ccc2c1=O` (centres unmarked) is higher in “hERG current change (%, negative = inhibition) at 10uM” value: -11.5% for the first, -1.48% for the second.

Compared with `COc1ccc2ccccc2c1/C=N/N1C(=O)CSC1=S`, `COc1ccccc1NC(=O)Cn1c(C)cc(=O)c2cccc(OC)c21` is lower in “hERG current change (%, negative = inhibition) at 10uM” value: 16.7% for the first, -33.3% for the second.

First: COc1ccc(-n2nc(C(=O)NCC(=O)NCCCN3CCOCC3)c3ccccc3c2=O)cc1
Second: O=C(C1=C[C@H](c2coc3ccccc3c2=O)C[C@H](OCc2ccc(CO)cc2)O1)N1CCOCC1
The “hERG current change (%, negative = inhibition) at 10uM” value of the first is higher: 3.4% for the first, -49.7% for the second.

First: CCN(CC(=O)N1CCCC1)S(=O)(=O)c1ccc(Br)cc1
Second: CCOC(=O)Nc1ccc(S(=O)(=O)N2CCOCC2)cc1
The “hERG current change (%, negative = inhibition) at 10uM” value of the first is higher: 13.5% for the first, 6.38% for the second.

Compared with `CCc1cc(=O)oc2c3c(cc(OCC(=O)NC4CC4)c12)OC(C)(C)CC3`, `CCCOc1ccc(C(C)=O)cc1CSc1nc(O)cc(=O)[nH]1` is higher in “hERG current change (%, negative = inhibition) at 10uM” value: -13.9% for the first, 14.4% for the second.

Going from `Cc1ccc(CN2CCN(/N=C/c3cccnc3)CC2)c(C)c1` to `Cc1cccc(OCCn2c(=O)n(C)c3ccccc32)c1`, the “hERG current change (%, negative = inhibition) at 10uM” value rises from -47.5% to -13.6%.

Compared with `O=C(OCc1ccccc1F)c1ccc2c(c1)-c1ccccc1C2=O`, `CCOC(=O)Cn1c(=N)n(Cc2ccccc2F)c2ccccc21.Cl` is lower in “hERG current change (%, negative = inhibition) at 10uM” value: 16.4% for the first, -28.3% for the second.

Compared with `CCOC(=O)Cn1c(=N)n(CCOc2ccc(Br)cc2)c2ccccc21.Cl`, `CCOC(=O)Cn1c(=N)n(CCOc2ccc(F)cc2)c2ccccc21.Cl` is higher in “hERG current change (%, negative = inhibition) at 10uM” value: -69.5% for the first, -65.8% for the second.

First: CCOC(=O)Cn1c(=N)n(CCOc2ccc(OC)cc2)c2ccccc21.Cl
Second: CCOC(=O)Cn1c(=N)n(CCOc2cccc(C)c2)c2ccccc21.Cl
The “hERG current change (%, negative = inhibition) at 10uM” value of the first is higher: -56.4% for the first, -62.2% for the second.

Going from `CCOC(=O)Cn1c(=O)n(CC(=O)OCC)c2ccccc21` to `Br.C=CCn1c(=N)n(CC(=O)OCC)c2ccccc21`, the “hERG current change (%, negative = inhibition) at 10uM” value falls from 12.3% to 5.36%.

Compared with `Cc1cccc(OCCn2c(=O)sc3ccccc32)c1`, `CCOC(=O)Cn1c(=N)n(CCOc2ccc3ccccc3c2)c2ccccc21.Cl` is lower in “hERG current change (%, negative = inhibition) at 10uM” value: -3.38% for the first, -75.3% for the second.

Going from `Cl.N=c1n(CCCOc2ccc(Br)cc2)c2ccccc2n1CC(N)=O` to `NC(=O)C1=C[C@@H](c2coc3ccccc3c2=O)C[C@@H](OCc2ccc(CO)cc2)O1`, the “hERG current change (%, negative = inhibition) at 10uM” value rises from -44.7% to -31%.

First: CC(/C=N/Nc1nc2ccccc2[nH]1)=C\c1ccccc1
Second: COc1ccc(/C=N/NC(=O)c2ccccc2)cc1OS(=O)(=O)c1ccccc1
The “hERG current change (%, negative = inhibition) at 10uM” value of the first is lower: -41.8% for the first, -3.53% for the second.

Compared with `O=C(NCCCN1CCCC1=O)Nc1ccc(F)c(Cl)c1`, `Cn1c(=O)[nH]c(=O)c2c1nc(N1CCN(CCO)CC1)n2Cc1ccccc1Cl` is lower in “hERG current change (%, negative = inhibition) at 10uM” value: -1.92% for the first, -6.38% for the second.

First: Cc1nc2ccccc2c(=O)n1-c1cccc(NS(=O)(=O)c2ccccc2)c1
Second: Cl.OC(c1ccccc1)(c1ccc(F)cc1)C(c1ccccc1)N1CCOCC1 (centres unmarked)
The “hERG current change (%, negative = inhibition) at 10uM” value of the first is lower: -20.9% for the first, 16.8% for the second.

Compared with `CC(=O)Nc1ccc(N2C(=O)c3ccc(C(=O)Nc4nnc(SCc5ccc(F)cc5)s4)cc3C2=O)cc1`, `O=C(CSc1cccc2cccnc12)N/N=C/c1cccc(O)c1` is lower in “hERG current change (%, negative = inhibition) at 10uM” value: 13.4% for the first, 2.95% for the second.

First: CC(=O)NC(=O)COC(=O)c1ccc2ncsc2c1
Second: O=C(NC(=O)c1ccccc1)NC1(C(F)(F)F)OCCO1
The “hERG current change (%, negative = inhibition) at 10uM” value of the first is higher: 18.5% for the first, 2.65% for the second.

Going from `Cc1ccc(-c2nnc(SCC(=O)N/N=C/c3ccccc3C(=O)O)n2C2CCCCC2)cc1` to `O=C(C1=C[C@@H](c2coc3ccccc3c2=O)C[C@@H](OCc2ccc(CO)cc2)O1)N1CCCCCCC1`, the “hERG current change (%, negative = inhibition) at 10uM” value falls from 11.1% to -66.5%.

Compared with `COc1ccc(S(N)(=O)=O)cc1C(=O)OCCCOC(=O)c1cc(S(N)(=O)=O)ccc1OC`, `C=CCOC(=O)C1=C[C@H](c2coc3ccccc3c2=O)C[C@H](OCc2ccc(CO)cc2)O1` is lower in “hERG current change (%, negative = inhibition) at 10uM” value: 4.29% for the first, -62.3% for the second.

First: CN1CCN(C(=O)C2=C[C@H](c3coc4ccccc4c3=O)C[C@H](OCc3ccc(CO)cc3)O2)CC1
Second: O=C(C1=C[C@@H](c2coc3ccccc3c2=O)C[C@@H](OCc2ccc(CO)cc2)O1)N1CCOCC1
The “hERG current change (%, negative = inhibition) at 10uM” value of the first is lower: -41.1% for the first, -24.7% for the second.

Going from `O=C(C1=C[C@@H](c2coc3ccccc3c2=O)C[C@@H](OCc2ccc(CO)cc2)O1)N1CCN(Cc2ccccc2)CC1` to `O=C(C1=C[C@H](c2coc3ccccc3c2=O)C[C@H](OCc2ccc(CO)cc2)O1)N1CCN(Cc2ccccc2)CC1`, the “hERG current change (%, negative = inhibition) at 10uM” value falls from -48% to -61.7%.

`C=CCOC(=O)C1=C[C@@H](c2coc3ccccc3c2=O)C[C@@H](OCc2ccc(CO)cc2)O1` was tested, and the “hERG current change (%, negative = inhibition) at 10uM” value was -40.9%.
